Results as given in PubChem BioAssay (NCI).
Several values for one entry are separate records, joined by “and”; a condition that tells them apart may be missing. Equal entries are not always repeated. About 83,000 compounds went through this panel and 20% of them were active in at least one assay; those are over-represented in the sample as a whole.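 The test compound was applied at a single concentration to cells in 96-well plates for 48 hours, and percent growth was recorded.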 Activity calls are given as the source filed them. How the source made its calls: active means growth percent below 10; inactive means the rest.

Tests used:
Assay in all cases: NCI-60 one-dose screen, 48 h (100 = growth as untreated, 0 = no growth, -100 = all killed)
Settings in all cases: 10 µM unless noted
SK-MEL-2 melanoma = test system: SK-MEL-2 melanoma
EKVX NSCLC = test system: EKVX NSCLC
SN12C renal = test system: SN12C renal
UO-31 renal = test system: UO-31 renal
TK-10 renal = test system: TK-10 renal
ACHN renal = test system: ACHN renal
CAKI-1 renal = test system: CAKI-1 renal
A498 renal = test system: A498 renal
CCRF-CEM leukemia = test system: CCRF-CEM leukemia
MOLT-4 leukemia = test system: MOLT-4 leukemia
SR leukemia = test system: SR leukemia
RPMI-8226 leukemia = test system: RPMI-8226 leukemia
OVCAR-8 ovarian = test system: OVCAR-8 ovarian
OVCAR-5 ovarian = test system: OVCAR-5 ovarian
OVCAR-4 ovarian = test system: OVCAR-4 ovarian
SK-OV-3 ovarian = test system: SK-OV-3 ovarian
IGROV1 ovarian = test system: IGROV1 ovarian
OVCAR-3 ovarian = test system: OVCAR-3 ovarian
HS 578T breast = test system: HS 578T breast
NCI/ADR-RES ovarian = test system: NCI/ADR-RES ovarian

Row | Compound | growth (SK-MEL-2 melanoma) | growth (EKVX NSCLC) | growth (SN12C renal) | growth (UO-31 renal) | growth (TK-10 renal) | growth (ACHN renal) | growth (CAKI-1 renal) | growth (A498 renal) | growth (CCRF-CEM leukemia) | growth (MOLT-4 leukemia) | growth (SR leukemia) | growth (RPMI-8226 leukemia) | growth (OVCAR-8 ovarian) | growth (OVCAR-5 ovarian) | growth (OVCAR-4 ovarian) | growth (SK-OV-3 ovarian) | growth (IGROV1 ovarian) | growth (OVCAR-3 ovarian) | growth (HS 578T breast) | growth (NCI/ADR-RES ovarian)
1 | CC(C)(C)c1cc(C(C)(C)c2ccccc2)cc(Cc2cc(C(C)(C)c3ccccc3)cc(C(C)(C)C)c2O)c1O | 72.1% (inactive) | 110% (inactive) | 95.7% (inactive) | 80.9% (inactive) | 98.1% (inactive) | 102% (inactive) | 104% (inactive) | 125% (inactive) | 66.1% (inactive) | 54.4% (inactive) | -21.9% (active) | 91% (inactive) | 97.9% (inactive) | 91.8% (inactive) | 90.2% (inactive) | 105% (inactive) | 96.5% (inactive) | 106% (inactive) | 105% (inactive) | 102% (inactive)
2 | O=C(CN1C(=O)S/C(=C\C(Cl)=C\c2ccccc2)C1=O)NC1C=CS(=O)(=O)C1 (stereo not given) | 9.43% (active) | 17.7% (inactive) | -13.2% (active) | -78% (active) | -14.7% (active) | -57.5% (active) | 16.9% (inactive) | 97.2% (inactive) | 7.5% (active) | 4.12% (active) | 6.39% (active) | 0.667% (active) | 4.68% (active) | 44.2% (inactive) | 39.4% (inactive) | 98.8% (inactive) | -16.1% (active) | -12.6% (active) | 51.7% (inactive) | 24.7% (inactive)
3 | CCn1cc(C(=O)NN=C2CCCC2)c(=O)c2ccc(C)nc21 | 96.5% (inactive) | 88.8% (inactive) | 81% (inactive) | 81.3% (inactive) | 100% (inactive) | 86.6% (inactive) | 84.2% (inactive) | 66.7% (inactive) | 89.7% (inactive) | 100% (inactive) | 99.2% (inactive) | 92.7% (inactive) | 90% (inactive) | 94% (inactive) | 83.7% (inactive) | 91.2% (inactive) | 85% (inactive) | 94.3% (inactive) | 88.8% (inactive) | 89.8% (inactive)
4 | O=C(NNc1ccccc1)c1ncc[nH]1 | 78.2% (inactive) | 60.2% (inactive) | 72% (inactive) | 12.3% (inactive) | 77.9% (inactive) | 14.5% (inactive) | 3.43% (active) | 98.3% (inactive) | 32.7% (inactive) | 27.3% (inactive) | 104% (inactive) | 53.5% (inactive) | 80.9% (inactive) | 65.3% (inactive) | 48.4% (inactive) | 81.2% (inactive) | 71.1% (inactive) | 64.3% (inactive) | 89.2% (inactive) | 78.6% (inactive)
5 | COC(=O)[C@H]1Cc2c([nH]c3ccccc23)[C@@H](c2cccs2)N1 | 97.2% (inactive) | 96.3% (inactive) | 102% (inactive) | 93% (inactive) | 86.7% (inactive) | 111% (inactive) | 89.8% (inactive) | 93.2% (inactive) | 101% (inactive) | 103% (inactive) | 108% (inactive) | 103% (inactive) | 104% (inactive) | 102% (inactive) | 102% (inactive) | 102% (inactive) | 101% (inactive) | 111% (inactive) | 103% (inactive) | 106% (inactive)
6 | COc1ccc(/C(C)=C(\c2ccc(OCCN3CCCCCC3)cc2)c2ccc(OC(=O)C3CCCCC3)cc2)cc1 | -78.3% (active) | -25.3% (active) | -87.2% (active) | -96.9% (active) | -79.2% (active) | -88.5% (active) | -34.4% (active) | -3.54% (active) | -31.5% (active) | -13.7% (active) | -20.1% (active) | -55.1% (active) | -47.3% (active) | -24.7% (active) | -28.4% (active) | -70.9% (active) | -49% (active) | -86.9% (active) | -38.3% (active) | -65.2% (active)
7 | O=C(Nc1cc(C(F)(F)F)cc(C(F)(F)F)c1)c1cc(Cl)ccc1O | -40.3% (active) | 1.8% (active) and 3.4% (active) | -4.82% (active) and -10.6% (active) | -64.4% (active) and -19.6% (active) | -8.88% (active) and 5.69% (active) | -14% (active) and 2.27% (active) | -20.5% (active) and -23.8% (active) | -44.7% (active) and -69.3% (active) | -12.3% (active) and -10.4% (active) | -38.9% (active) and -44.7% (active) | -8.27% (active) | -31.5% (active) and -35.6% (active) | -37.8% (active) and 3.24% (active) | 27.2% (inactive) and 23.1% (inactive) | 24.8% (inactive) and 20.3% (inactive) | -56.9% (active) and 1.67% (active) | 4.82% (active) and 9.9% (active) | 19.3% (inactive) and 2.52% (active) | -8.03% (active) | -1.25% (active) and 2.06% (active)
